Results from PubChem BioAssay (NCI).
About 83,000 compounds went through this panel and 20% of them were active in at least one assay; those are over-represented in the sample as a whole.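 Growth was measured after 48 h exposure to one concentration of compound in 96-well plates. Values under 10 count as active.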 Active and inactive are the calls of the source.

The molecules below were run on MDA-MB-468 breast (assay: NCI-60 one-dose screen, 48 h (100 = growth as untreated, 0 = no growth, -100 = all killed)). Settings: 10 µM unless noted.

Compound	growth
Oc1c(Cl)cc(Cl)cc1/C=N/Nc1nnc(N/N=C/c2cc(Cl)cc(Cl)c2O)c2ccccc12	-29.9% (active)
Cc1ccccc1NC(=O)Oc1ccc(Cl)cc1C(=O)c1ccccc1	88.2% (inactive)
CCCc1c(C)c2sc(=O)[nH]c2[nH]c1=O	99.4% (inactive)
CC(=O)c1cc2c(N)c(C(=O)Nc3cccc4c3OCCO4)sc2nc1C	86.1% (inactive)
O=[N+]([O-])c1ccc2[nH]cc(-c3c4ccsc4cc4[nH]c5ccc([N+](=O)[O-])cc5c34)c2c1	1.21% (active)
NCCSC(C[N+](=O)[O-])c1ccccc1Cl (centres undefined)	10.2% (inactive)
COc1ccc2cn3c4ccc(O)cc4[nH]c(=O)c3c2c1	-11.9% (active)
NC1[C@H](c2c[nH]c3ccccc23)c2c([nH]c3ccccc23)[C@H]1c1c[nH]c2ccccc12 (some centres undefined)	106% (inactive)
Cc1nc2ccccc2c(/C=C/c2ccccc2)c1C(=O)/C=C/c1ccccc1	35.6% (inactive)
CCCn1c2cc(OCc3cn(-c4ccc(Cl)cc4)nn3)ccc2c2ccnc(C)c21	38.9% (inactive)
COc1ccc(C(=O)Nc2cccc(C3CC(=O)c4c(cc(OC)c(OC)c4OC)O3)c2)cc1 (centres undefined)	-2.79% (active)
COc1ccc2c(c1)CCNC21C(=O)Nc2c(Br)cc(Br)cc21 (centres undefined)	137% (inactive)
COc1ccc2c(c1)c(-c1nonc1-c1cn(C)c3ccc(OC)cc13)cn2C	29% (inactive)
O=S(=O)(c1ccc(N/N=C\c2ccccc2Cl)cc1)c1ccc(N/N=C/c2ccccc2Cl)cc1	91.5% (inactive)
